Reference: PubChem BioAssay AID504834 (National Center for Advancing Translational Sciences (NCATS), 2011)
In all, about 320,000 compounds went through this assay and about 22,000 (6.9%) were called active. Another 27% or so got no clear call; they are omitted. The call rests on the fitted dose curve; in most records, active means well fitted inhibition curve with a large enough effect; inconclusive means small, poorly fitted or top-dose-only effect, or another doubt; inactive means no such curve, though single readings can be large or run the other way. The list comes from a sample in which actives are over-represented; it also holds similar structures and randomly drawn compounds.

Assay: Primary qHTS for delayed death inhibitors of the malarial parasite plastid, 96 hour incubation
Conditions: P. falciparum luciferase reporter growth; series mostly up to 28.7 µM; activity change, negative = inhibition: at the top concentration
Summary of the method: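 Infected RBCs, 2% Hct / 0.05% parasitemia final; luciferase-reporter P. falciparum; cpd 96 h, 37 C, 5% CO2; luciferase detection reagent; luminescence.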
On the % scale 0 is the no-effect control and ±100 the full control effect; potency means the concentration at half of the fitted maximal effect.

SMILES	activity change, negative = inhibition	Potency
CSc1nc(-c2ccco2)nn1C(=O)c1ccccc1Cl	-15.5% (inactive)	–
CCOC(=O)CC1(NC(=O)c2cc(COc3cncc(Cl)c3)on2)CCCCC1	-28.6% (inactive)	–
CS(=O)(=O)c1ccccc1C(=O)Nc1ccc2sccc2c1	35.9% (inactive)	–
COc1cccc(CC2(CO)CCCN(CC3=Cc4cc(OC)ccc4OC3)C2)c1 (centres undefined)	-2.4% (inactive)	–
CCCC(C)NC(=O)C1CCN(C(=O)C2CC(=O)N(c3ccc(C)cc3)C2)CC1 (centres undefined)	332% (inactive)	–
CCOc1ccc(N(CC)S(=O)(=O)c2cccc3nsnc23)cc1	–	6.57 µM (active)
Cc1nn2c(NCCN(C)C)c3c(nc2c1-c1ccccc1)CCC3	–	11.7 µM (active)
CCOC(=O)c1nnn(-c2nc(OC)nc(N(C)C)n2)c1-c1ccccc1	–	2.33 µM (active)
O=C(CN1CCc2cc3c(cc2C1)OCCCO3)Nc1ccccc1	47.6% (inactive)	–
CCc1ccc(OCC(=O)NCC(c2ccc(Cl)cc2)N2CCCCC2)cc1 (centres undefined)	19.3% (inactive)	–
Cc1ccccc1CN1CCC(C(=O)Nc2ccc(Oc3cccnc3)cc2)CC1	-25.5% (inactive)	–
CCOC(=O)C1CCN(c2ncnc3c2oc2ccc(Br)cc23)CC1	–	13.1 µM (active)
C/C(=N\NC(=S)NC1CCCCC1)c1ccc(C)o1	–	4.65 µM (active)
COC(=O)c1sccc1NC(=S)Nc1ccc(C)cc1	2.1% (inactive)	–
CCOc1ccc(N(CC(=O)NCCOc2ccccc2OC)S(=O)(=O)c2ccccc2)cc1	0.187% (inactive)	–
CC1=NN(C(=O)CCCc2ccccc2)C(O)(C(F)(F)F)C1 (centres undefined)	-30.7% (inactive)	–
CC(C)c1ccc(NC(=O)COC(=O)c2ccc(CN3CCCC3=O)cc2)cc1	0% (inactive)	–
COc1ccc(C)cc1N(CC(=O)NC(C)c1ccccc1)S(C)(=O)=O (centres undefined)	169% (inactive)	–
CCCCCNC(=O)c1cccnc1SCC(=O)Nc1ccccc1OC	60.2% (inactive)	–
COc1ccc(C(=O)NCC2CCCN2S(=O)(=O)c2cccs2)cc1OC (centres undefined)	-4.53% (inactive)	–
Nc1cc(N2CCCCCC2)c2nonc2c1[N+](=O)[O-]	-10.3% (inactive)	–
COc1ccc(N2C(=O)C3CCCN3C2c2cc(OC)c(OC)cc2OC)cc1 (centres undefined)	45.6% (inactive)	–
Cc1cccc(N(Cc2ccccc2)C(=O)c2ccccc2F)c1	-24.8% (inactive)	–
Cn1c(SCC(=O)c2ccccc2)ncc(C(=O)Nc2ccc(F)cc2)c1=O	98.4% (inactive)	–
Cc1cc(C)c(NC(=O)CN2C(=O)NC(Cc3ccccc3)C2=O)c(C)c1 (centres undefined)	11% (inactive)	–
NS(=O)(=O)c1ccc(NC(=O)/C=C/c2ccccc2Cl)cc1	–	10.4 µM (active)

SMILES	activity change, negative = inhibition	Potency
Cc1ccc(OCC(=O)NCCCNC(=O)c2ccco2)cc1C	0.751% (inactive)	–
CC(C)(CNC(=O)c1ccc(Cl)c(S(=O)(=O)N2CCc3ccccc3C2)c1)N1CCOCC1	–	7.38 µM (active)
COc1ccc(C(=O)NC(C)CCc2ccccc2)c(OC)c1 (centres undefined)	-22.5% (inactive)	–
COc1ccc(NS(=O)(=O)c2ccc(F)cc2F)cn1	36% (inactive)	–
CCc1c(C)nc2cc(C)[nH]n2c1=O	–	3.7 µM (active)
CCOC(=O)c1c(C)[nH]c(C)c1S(=O)(=O)NCCCc1ccco1	-4.17% (inactive)	–
COC(=O)c1ccc([C@@H](O)[C@H](C)C(=O)CC(=O)OC(C)(C)C)cc1	-0.0226% (inactive)	–
CC(=O)Nc1cccc(NC(=O)CSc2nccn2Cc2ccc(F)cc2)c1	0% (inactive)	–
Cc1cc(/C=C2/SC(=O)N(CC(=O)N3CCCC3)C2=O)c(C)n1C	0.761% (inactive)	–
O=C(Cc1c(Cl)cccc1Cl)NC1CC1	0.175% (inactive)	–
Cc1cc(-n2cnc(-c3cn(C)nc3C)n2)no1	48.3% (inactive)	–
CCSc1nnc(SCC(=O)NNC(=O)c2ccccc2F)s1	26.7% (inactive)	–
O=C(O)CCCCCCCCc1cn(CN2C(=O)c3ccccc3C2=O)nn1	91.8% (inactive)	–
Cc1ccc(N2C(=O)NC(=O)C(CCc3ccncc3)(Cc3cccc(Cl)c3Cl)C2=O)cc1 (centres undefined)	–	11.7 µM (active)
COc1cc(OC)cc(C(=O)NCC(=O)N2CCCCCCC2)c1	-16.6% (inactive)	–
C=CCn1c(=NC(=O)c2ccc(S(=O)(=O)N3CCCC3)cc2)sc2cc(NC(C)=O)ccc21	–	0.928 µM (active)
CC1CCCCN1C(=O)CCS(=O)(=O)Cc1ccccc1 (centres undefined)	0% (inactive)	–
O=C(Nc1ccccc1C(=O)NCCCn1ccnc1)c1ccc(Cl)cc1Cl	-16.7% (inactive)	–
Cc1ccc2nc(S(=O)(=O)O)[nH]c2c1	20.9% (inactive)	–
CCOC(=O)CNC(=O)CN1C(=O)CCSc2ccccc21	–	11.7 µM (active)
COc1ccc(SCCN2CCN(CC(C)C)CCC2=O)cc1	39.1% (inactive)	–
COc1ccc(C(=O)Nc2cc(C)c(NC(=O)c3ccccc3OC)cn2)cc1	-9.94% (inactive)	–
O=C(Nc1cccc(Cl)c1)C1CCCN(c2cnccn2)C1 (centres undefined)	28.4% (inactive)	–
Cc1cccc(C(=O)Nc2ccc(C(=O)N/N=C/c3cccc(C)n3)cc2)c1	41.4% (inactive)	–
CCOC(=O)N1CCC(N2Cc3cccc(C(=O)Nc4c(C)cccc4CC)c3C2=O)CC1	2.75% (inactive)	–
COc1ccc(C(=O)n2nc(C)c(Br)c2C)cc1OC	-23.3% (inactive)	–

SMILES	activity change, negative = inhibition	Potency
Cc1ccc(N2CC(C(=O)N3CCC4(CC3)CC(=O)c3ccccc3O4)CC2=O)cc1C (centres undefined)	–	11.7 µM (active)
CC(C)c1nc(SCC(=O)Nc2cccc(C(=O)O)c2)c2c3c(sc2n1)CCCC3	39.3% (inactive)	–
COc1ccc(C(=O)NC(=S)Nc2ccc(N3CCCC3)cc2)cc1OC	-18.8% (inactive)	–
Cc1cnc(CN(C)C(=O)C2CCC(=O)N(CCc3cccc(F)c3)C2)[nH]1 (centres undefined)	-11.6% (inactive)	–
COc1ccc(OC)c(N=Cc2c(O)[nH]c3ccccc23)c1	-10.7% (inactive)	–
Cc1ccccc1C(=O)NCC(c1ccco1)N1CCc2ccccc21 (centres undefined)	-10.7% (inactive)	–
COc1ccnc2c1c(=O)n(Cc1cccc(F)c1)c(=O)n2C	-18.2% (inactive)	–
CCc1cccc(C)c1NS(=O)(=O)c1c(C)nc2sccn2c1=O	0.376% (inactive)	–
Cc1cc(C)c(C#N)c(SCC(=O)N(CC(C)C)C2CCS(=O)(=O)C2)n1 (centres undefined)	-12.5% (inactive)	–
O=S(=O)(Nc1cccc(Oc2ccc(Cl)cc2)n1)c1ccc(F)cc1	5.23% (inactive)	–
CCOC(=O)c1sc(NC(=O)CSc2nc3c(c(=O)n2-c2ccccc2)SCC3)c(C(=O)OCC)c1C	–	3.7 µM (active)
CCN(CC(=O)Nc1cc(Cl)ccc1C)C(=O)Cn1c(=O)cnc2ccccc21	36.2% (inactive)	–
Cc1ccc(NS(=O)(=O)c2ccc(N/N=C/c3ccccc3OCC(=O)O)c([N+](=O)[O-])c2)c(C)c1	–	9.28 µM (active)
COc1ccc(CCNC(=O)CCC(=O)NC2CCCCC2)cc1OC	-3.75% (inactive)	–
Cc1ccc(C(=O)NCC(=O)NCc2cc(=O)n(C)c(=O)n2C)cc1	13.5% (inactive)	–
CN(C)N1C(N)=C(C#N)C(c2ccc(Br)cc2)C2=C1CCCC2=O (centres undefined)	–	2.94 µM (active)
C=CCc1cc(C)ccc1OCCCn1ccnc1	–	11.7 µM (active)
CCCN1CCN(CCCNC(=O)CN2C(=O)COc3ccccc32)CC1	4.84% (inactive)	–
O=C(CCc1ccc(S(=O)(=O)N2CCOCC2)cc1)NN=C1CCCCCCC1	7.59% (inactive)	–
NC(=O)c1nsc(C(=O)N(CCCN2CCOCC2)C(C(=O)NC2CCCCC2)c2ccc(Cl)cc2)c1N (centres undefined)	4.88% (inactive)	–
COc1ccc(NC(=O)N2CCCC(C(=O)Nc3ccccc3OC)C2)cc1 (centres undefined)	-1.69% (inactive)	–
COc1ccc(CN2C(=O)CN=C2Nc2ccc(C)cc2C)cc1	-3.83% (inactive)	–
N#CC1(NC(=O)COC(=O)Cc2n[nH]c(=O)c3ccccc23)CCCCC1	24.1% (inactive)	–
CCN(CC)CCOC(=O)c1cc2cc(COC)ccc2o1	127% (inactive)	–
Cc1ccccc1-n1nc(C)c2cc(C(=O)NC3CC3)sc21	–	5.22 µM (active)
COc1ccc(C2CC(c3cccs3)=NN2C(=O)CSc2nnc(N)s2)cc1OC (centres undefined)	–	10.4 µM (active)

SMILES	activity change, negative = inhibition	Potency
O=C(O)CCn1c(O)c(C=C2N=c3ccccc3=N2)sc1=S	–	4.65 µM (active)
CCOC(=O)c1c(N)sc2c1CCCC2=O	21.3% (inactive)	–
Cc1nn(Cc2ccccc2)c(C)c1C(=O)N1CCN(CC(=O)Nc2ccccc2Cl)CC1	–	13.1 µM (active)
NC(=O)Cc1ccc2c(c1)[nH]c1ccccc12	-7.47% (inactive)	–
COC(=O)c1cccc(NC(=O)c2cccc(N3C(=O)CCC3=O)c2)c1	32.1% (inactive)	–
O=C(NCCc1c[nH]c2ccccc12)c1cc2ccccc2oc1=O	11.7% (inactive)	–
CCCCOC(=O)Nc1nnc(CC(=O)NCc2ccccc2)s1	-8.9% (inactive)	–
O=[N+]([O-])c1ccc(Sc2n[nH]c(-c3ccco3)n2)nc1	219% (inactive)	–
CC(C)(c1ccccc1)c1ccc(OCCN)cc1	27.9% (inactive)	–
CCC1=Nc2cc(C(=O)NCCCN3CCOCC3)ccc2Sc2ccc(Br)cc21	0.73% (inactive)	–
CC(C)=NN1C(=O)c2ccccc2NC1(C)C	13.6% (inactive)	–
O=C(c1cccc(Cl)c1)N1CCN(Cc2ccccc2)CC1	23.5% (inactive)	–
Cc1ccc(NC(=O)CN(C)C(=O)COC(=O)C(C)(C)Oc2ccc(Cl)cc2)cc1	47.3% (inactive)	–
COCCNC(=O)COc1ccccc1C	30.4% (inactive)	–
COC(=O)[C@H](CC(C)C)NC(=O)N1CCCCC1C (some centres undefined)	-9.64% (inactive)	–
COC(=O)[C@@H]1CC(O)CN1C(=O)C12CC3CC(CC(C3)C1)C2 (some centres undefined)	31.1% (inactive)	–
C/C(=N\NC(=O)c1ccoc1C)c1ccccc1O	163% (inactive)	–
CC(=O)Nc1cccc(C(=O)Nc2nc(C)cs2)c1	56.8% (inactive)	–
Cc1cc(C(=O)N/N=C/c2ccccc2[N+](=O)[O-])c(C)o1	33.4% (inactive)	–
O=c1oc2c(CN3CCCCC3)c(O)ccc2c2c1CCCCC2	–	10.4 µM (active)
Nc1nc(NCC(=O)O)nc(N2CCCCCC2)c1[N+](=O)[O-]	20.6% (inactive)	–
CCOC(=O)c1c(N)nn(C(=O)c2ccccc2)c1-c1ccccc1	-1.13% (inactive)	–
O=C(CSc1ccc(-c2ccc(-n3cccn3)cc2)nn1)Nc1ccc([N+](=O)[O-])cc1	155% (inactive)	–
O=S(=O)(c1ccccc1)c1nc(-c2ccccc2)oc1NCCCN1CCOCC1	-3.97% (inactive)	–
COc1ccc(C2NC(=O)c3ccccc3N2)cc1 (centres undefined)	126% (inactive)	–
COc1ccc(S(=O)(=O)N2CCOCC2)cc1C(=O)Nc1nc2ccccc2s1	30.8% (inactive)	–
